Measurements reported in publication PMC12820563, “FoxP3 forms a head-to-head dimer in vivo and stabilizes its multimerization on adjacent microsatellites”.
In all, about 16,000 sequences were measured (“rpm ratio (pull-down/input)”: median about 0.5, highest 2% from about 5.5 on). The sample holds the highest values, similar sequences and a random draw of the others, so the mix is not that of the screen.

The sequences below were run against T1, MBP-FoxP3dN (Mus musculus, UniProt Q99JB6 188-423) (assay: PD-seq (MBP pull-down with sequencing); 20 mM Tris-HCl pH 7.5, 100 mM NaCl, 1.5 mM MgCl2, 0.4 uM protein, 0.1 uM dsDNA library, 30 min, room temperature, amylose pull-down; high values mean tight binding). Details: protein: recombinant; tags: His6-MBP; chain copies: 2; dsDNA, one strand shown.
T1 sequence: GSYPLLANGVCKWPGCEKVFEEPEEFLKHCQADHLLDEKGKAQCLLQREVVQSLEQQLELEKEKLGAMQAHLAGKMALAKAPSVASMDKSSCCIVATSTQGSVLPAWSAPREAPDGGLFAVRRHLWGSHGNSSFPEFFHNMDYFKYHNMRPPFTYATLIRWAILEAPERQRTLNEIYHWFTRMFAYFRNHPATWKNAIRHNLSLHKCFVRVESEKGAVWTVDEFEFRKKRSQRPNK
Procedure, shortened: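 Binding is the reads-per-million enrichment of pull-down relative to input, pooled across replicates. For this, 0.4 µM His6-MBP-tagged mouse FoxP3 or FoxP1 fragment lacking the N-terminus, made in E. coli, was incubated with 0.1 µM Klenow-filled double-stranded degenerate DNA library for 30 min at room temperature in Tris pH 7.5 buffer with NaCl and MgCl2. Complexes bound to amylose resin were washed three times before proteinase K released the DNA for PCR barcoding and Illumina sequencing.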

| Sequence | binding signal |
| --- | --- |
| GATGATTGTTCTCCCAGCTGATGAATTCGGCACTTCGAGTAAACAAATTTTCCTAATCTTTCTGTTCAAGCGCCATCTAC | 0.811 RPM ratio (pull-down/input) |
| GATGATTGTTCTCCCAGCTGATGAATTTGCTGTTTCGAGTAAACAAATTTTCCTAATCTTTCTGTTCAAGCGCCATCTAC | 6.28 RPM ratio (pull-down/input) |
| GATGATTGTTCTCCCAGCTGATGAATTTATTGTATCGAGTAAACAAATTTTCCTAATCTTTCTGTTCAAGCGCCATCTAC | 5.25 RPM ratio (pull-down/input) |
| GATGATTGTTCTCCCAGCTGATGAATTAAACGCATCGAGTAAACAAATTTTCCTAATCTTTCTGTTCAAGCGCCATCTAC | 1.19 RPM ratio (pull-down/input) |
| GATGATTGTTCTCCCAGCTGATGAATTCGTGTTGTCGAGTAAACAAATTTTCCTAATCTTTCTGTTCAAGCGCCATCTAC | 2.75 RPM ratio (pull-down/input) |
| GATGATTGTTCTCCCAGCTGATGAATTGGTTAACTCGAGTAAACAAATTTTCCTAATCTTTCTGTTCAAGCGCCATCTAC | 0.469 RPM ratio (pull-down/input) |
| GATGATTGTTCTCCCAGCTGATGAATTTCGGCATTCGAGTAAACAAATTTTCCTAATCTTTCTGTTCAAGCGCCATCTAC | 5.76 RPM ratio (pull-down/input) |
| GATGATTGTTCTCCCAGCTGATGAATTGTTTTAGTCGAGTAAACAAATTTTCCTAATCTTTCTGTTCAAGCGCCATCTAC | 1.21 RPM ratio (pull-down/input) |
| GATGATTGTTCTCCCAGCTGATGAATTTTCGGCATCGAGTAAACAAATTTTCCTAATCTTTCTGTTCAAGCGCCATCTAC | 0.816 RPM ratio (pull-down/input) |
| GATGATTGTTCTCCCAGCTGATGAATTGAGACACTCGAGTAAACAAATTTTCCTAATCTTTCTGTTCAAGCGCCATCTAC | 1.41 RPM ratio (pull-down/input) |
| GATGATTGTTCTCCCAGCTGATGAATTGTGCAATTCGAGTAAACAAATTTTCCTAATCTTTCTGTTCAAGCGCCATCTAC | 6.39 RPM ratio (pull-down/input) |
| GATGATTGTTCTCCCAGCTGATGAATTGTGCCTGTCGAGTAAACAAATTTTCCTAATCTTTCTGTTCAAGCGCCATCTAC | 6.42 RPM ratio (pull-down/input) |
| GATGATTGTTCTCCCAGCTGATGAATTAGACTTGTCGAGTAAACAAATTTTCCTAATCTTTCTGTTCAAGCGCCATCTAC | 0.529 RPM ratio (pull-down/input) |
| GATGATTGTTCTCCCAGCTGATGAATTCTTCTCATCGAGTAAACAAATTTTCCTAATCTTTCTGTTCAAGCGCCATCTAC | 0.242 RPM ratio (pull-down/input) |
| GATGATTGTTCTCCCAGCTGATGAATTGCTAAAATCGAGTAAACAAATTTTCCTAATCTTTCTGTTCAAGCGCCATCTAC | 0.394 RPM ratio (pull-down/input) |
| GATGATTGTTCTCCCAGCTGATGAATTCCCATGGTCGAGTAAACAAATTTTCCTAATCTTTCTGTTCAAGCGCCATCTAC | 0.262 RPM ratio (pull-down/input) |
| GATGATTGTTCTCCCAGCTGATGAATTGGTTGCATCGAGTAAACAAATTTTCCTAATCTTTCTGTTCAAGCGCCATCTAC | 2.53 RPM ratio (pull-down/input) |
| GATGATTGTTCTCCCAGCTGATGAATTTTGTATCTCGAGTAAACAAATTTTCCTAATCTTTCTGTTCAAGCGCCATCTAC | 5.89 RPM ratio (pull-down/input) |
| GATGATTGTTCTCCCAGCTGATGAATTTATGATGTCGAGTAAACAAATTTTCCTAATCTTTCTGTTCAAGCGCCATCTAC | 3.91 RPM ratio (pull-down/input) |
